Assay outcomes as filed in PubChem BioAssay.
Pf growth 96h: P. falciparum growth inhibition at 96 hours | P. falciparum luciferase reporter growth, 96 h | Potency, µM (doses to about 28.7 µM), for inactives: top-dose activity change, negative = inhibition, hits mostly inhibitors | 320,000 compounds, 6.9% hits; note: potency is the fitted concentration of half-maximal effect
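Two parasite generations (96 h, 37 C, 5% CO2) of compound exposure in infected erythrocytes (0.05% parasitemia, 2% hematocrit). Luciferase-reporter P. falciparum; decreased luminescence indicates inhibited growth, aimed at apicoplast-acting delayed death.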
LASV entry inh: inhibitors of Lassa virus binding or cell entry. Lassa virus pseudotype entry inhibition, cell reporter. Potency, µM (doses to about 37.9 µM), inactives show top-dose activity change, negative = inhibition, hits mostly inhibitors. 300,000 compounds, 1.2% hits. AID 540256; calls by dose curve; tested in HEK293 cells; note: potency is the fitted concentration of half-maximal effect; nearly all actives have a fitted effect of over 50% in size
HCV inh: inhibitors of hepatitis C virus infection | AID 651820 | Potency, µM (top dose mostly 41.8 µM), without a hit: at the top dose activity change, negative = inhibition, most hits filed as inhibitors | 340,000 compounds, 3.4% hits | Huh7.5.1 HCVcc-Cre infection, luciferase reporter, 44 h; note: potency is the fitted concentration of half-maximal effect
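Cells seeded at 1,000/well and cultured 4 h, then compounds added followed by HCVcc-Cre virus (~0.5 moi). After 44 h further culture, luciferase substrate was added, plates held 15 min at room temperature, and luminescence read for 15 sec.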
Marburg entry inh: blocks Marburg virus binding to or entry into cells. Potency, µM (series often up to 37.8 µM), for inactives: at the top dose activity change, negative = inhibition, usual class: inhibitors. Marburg virus pseudotyped entry inhibition, cell reporter. 300,000 compounds, 1.8% hits; calls by dose curve; tested in HEK293 cells; note: potency is the fitted concentration of half-maximal effect
Pf growth 48h: P. falciparum growth inhibition at 48 hours (one generation); P. falciparum luciferase growth in erythrocytes, 48 h; Potency, µM (titrated, usually from 28.7 µM), for the others: at the top dose activity change, negative = inhibition, actives largely listed as inhibitors; AID 504832; 310,000 compounds, 5.9% hits; note: potency is the fitted concentration of half-maximal effect
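Read-out is firefly luciferase luminescence from an integrated reporter in P. falciparum, so falling signal marks reduced parasite growth. Infected erythrocytes were at 2% hematocrit and 0.1% parasitemia (final) in Albumax-supplemented RPMI 1640.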
HCMV inh: blocks human cytomegalovirus replication; activity change, negative = inhibition, % at 57.5 µM; HFF cells, HCMV-luciferase reporter, 72 h; stronger effect = lower value; 410,000 compounds, 4.5% hits; in the data active = activity change below about -60%; inconclusive = no clear call, values can overlap the other calls; inactive = above about -39%
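HFF cells seeded 16 h at 37C, treated with compounds, infected with luciferase-reporter HCMV at MOI 1 PFU/cell; luciferase read at 72 h post infection, normalized to buffer-only and Salinomycin controls.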
An asterisk follows results filed as active; ! = not confirmed by another sample; [ ] = remark or other dose. Only some compounds are listed: those with a hit (about 14% of all), similar ones and a draw of the others. Unless noted, calls come from the whole dose curve; as a rule, active = well fitted inhibition curve with a large enough effect; inconclusive = small, poorly fitted or top-dose-only effect, or another doubt; inactive = no such curve, though single readings can be large or run the other way. % is set by controls: 0 for no effect and ±100 for the full control effect.

How did O=C1c2ccccc2C(=O)c2c(NCc3cccnc3)cccc21 do in these assays?
Pf growth 96h: inconclusive; LASV entry inh: 4%; HCV inh: inconclusive; Marburg entry inh: 6%; Pf growth 48h: inconclusive; HCMV inh: inconclusive

How did CCc1ccc(Cn2nnc(C(=O)Nc3ccc(OC)cc3OC)c2N)cc1 do in these assays?
Pf growth 96h: 7.4µM*; HCV inh: 0%; HCMV inh: -7

How did CC1Cc2ccccc2N1C(=O)CSc1nnc2n1C(C)(C)Cc1ccccc1-2 (stereo unspecified) do in these assays?
Pf growth 96h: 2.6µM*; LASV entry inh: -27%; HCV inh: inconclusive; Marburg entry inh: 0%; Pf growth 48h: inconclusive; HCMV inh: inconclusive

What do the screens show for `O=S(=O)(c1ccc2c(c1)N(Cc1ccc(Cl)cc1)C1CCCN21)N1CCOCC1` (stereo unspecified)?
Pf growth 96h: 8.3µM*; LASV entry inh: -7%; HCV inh: -6%; Marburg entry inh: inconclusive; Pf growth 48h: inconclusive; HCMV inh: 6

What do the screens show for `CCOc1ccc(N(C)S(=O)(=O)c2ccc(C)c(C(=O)NCc3cccs3)c2)cc1`?
Pf growth 96h: inconclusive; HCV inh: 14µM*; Pf growth 48h: inconclusive; HCMV inh: -1

What do the screens show for `CCc1nc2ccc(C(=O)NCc3ccc4c(c3)OCO4)cn2c1N(C)CCC(C)C`?
HCMV inh: -11

How did CC(C)[C@@H](CO[Si](C)(C)C(C)(C)C)N1CC=CS1(=O)=O do in these assays?
LASV entry inh: 8%[46.1 µM]

Results for COc1ccc(OC)c(S(=O)(=O)Nc2ccc(-c3ccc4nncn4n3)cc2)c1 ?
Pf growth 96h: inconclusive; LASV entry inh: -14%; HCV inh: inconclusive; Marburg entry inh: inconclusive; Pf growth 48h: 19%; HCMV inh: inconclusive

How did CC12CC3CC(C)(C1)CC(C(=O)NCc1ccco1)(C3)C2 do in these assays?
Pf growth 96h: 5%; LASV entry inh: 14%; HCV inh: 9%; Marburg entry inh: 4%[46.1 µM]; Pf growth 48h: 0%; HCMV inh: -38

What do the screens show for `COC(=O)C1OC(OC2CC[C@]3(C)C(CC[C@@]4(C)[C@@H]3CC=C3[C@@H]5CC(C)(C)CC[C@]5(C(=O)OC5OC(CO)C(O)C(O)C5O)CC[C@]34C)C2(C)C)C(O)C(O)C1O[C@H]1OCC(O)C(O)C1O` (stereo partly specified)?
HCV inh: 10µM*

How did CCn1c(=O)cc(SCC(=O)NCCc2cc(OC)ccc2OC)c2ccccc21 do in these assays?
LASV entry inh: -7%[46.1 µM]; Marburg entry inh: -9%[46.1 µM]; HCMV inh: -15

What do the screens show for `COc1ccc(C(CNC(=O)c2cc3ccccc3cc2O)N2CCOCC2)cc1` (stereo unspecified)?
Pf growth 96h: 10µM*; LASV entry inh: inconclusive; HCV inh: 3%; Marburg entry inh: inconclusive; Pf growth 48h: 9.3µM*; HCMV inh: 2

How did Cc1ccc2c(c1)[C@H]1[C@H](CO2)[C@H](c2ccccc2)[C@]2(C)C(=O)N(Cc3ccccc3)CC(=O)N12 do in these assays?
HCV inh: inconclusive; HCMV inh: -7

What do the screens show for `CCC(C)(C)C(=O)Nc1ncc(S(=O)(=O)c2ccc([N+](=O)[O-])cc2)s1`?
Pf growth 96h: 2.9µM*; LASV entry inh: -3%; HCV inh: -22%; Marburg entry inh: 6%[46.1 µM]; Pf growth 48h: 8.3µM*; HCMV inh: -11

How did Cc1ccc(/C=N/NC(=O)CSc2nnc(-c3ccccc3)n2-c2ccc(Cl)cc2)o1 do in these assays?
Pf growth 96h: inconclusive; LASV entry inh: -9%; HCV inh: inconclusive; Marburg entry inh: -2%; Pf growth 48h: -20%; HCMV inh: -84*

How did COc1ccc(/C=C/C(=O)N2CCN(c3ccccn3)CC2)cc1OC do in these assays?
Pf growth 96h: 12µM*; LASV entry inh: -18%[46.1 µM]; HCV inh: -9%; Marburg entry inh: 0%[46.1 µM]; Pf growth 48h: -6%; HCMV inh: 21
